Laboratory results taken from the supplement of paper PMC10646978.
± gives the standard deviation.

How the values were obtained:
Settings in all cases: modulator concentration 10 µM
[1] = system: RAW-Dual (murine macrophage reporter line); test: NF-kB reporter (SEAP) activity fold change vs agonist alone; higher = enhanced NF-kB activity
In short: (§1)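 Compound reached 10 μM final in each well by pin transfer, onto RAW-Dual murine macrophage reporter cells seeded at 50 000 per well in 384-well plates. After 1 hour at 37 °C, the cells were stimulated overnight with a PRR agonist. SEAP in the supernatant was read with QUANTI-Blue at 620 nm absorbance for NF-κB, and Lucia luciferase was read with QUANTI-Luc luminescence for IRF. Each signal was turned into fold change against the mean agonist-only control on the same plate, and two replicate plates were averaged with propagated errors.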

[2] = system: RAW-Dual (murine macrophage reporter line); test: IRF reporter (Lucia luciferase) activity fold change vs agonist alone; higher = enhanced IRF activity
In short: as §1

[3] = system: RAW-Dual (murine macrophage reporter line); test: viability score (confluency relative to resting cells, overnight) (fraction); higher = more viable, active = viable (0.7 or more)
In short: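 RAW-Dual macrophages in 384-well plates were exposed overnight to compound at 10 μM final. Confluency was imaged with IncuCyte, and two confluency masks were generated with IncuCyte software over all imaged wells. The viability score is confluency expressed relative to resting cells. Compounds were called viable if both masks exceeded 70% of resting cells.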

[4] = agonist: CpG ODN 1826 0.5 ug/mL

Row | Compound | NF-kB reporter [1, 4] | NF-kB reporter ([1]; agonist: LPS 0.1 ug/mL) | NF-kB reporter ([1]; agonist: MPLA […]) | IRF reporter ([2]; agonist: 3'3'-cGAMP 10 ug/mL) | IRF reporter ([2]; agonist: LPS 0.1 ug/mL) | IRF reporter ([2]; agonist: MPLA […]) | viability score [3]
1 | C1CCc2nnnn2CC1 [Prestw-162] | 1.27 ± 0.3 | 0.966 ± 0.18 | 1.03 ± 0.1 | 0.941 ± 0.039 | 1.11 ± 0.17 | 1.03 ± 0.23 | 1.01 (active)
2 | COc1cc(OC)c(OC)cc1C=O | 1.08 ± 0.3 | 1.04 ± 0.082 | 1.02 ± 0.067 | 0.794 ± 0.027 | 1.02 ± 0.11 | 0.99 ± 0.22 | 0.992 (active)
3 | COc1ccc(CCNCc2cccc3ccccc23)cc1OC | 0.222 ± 0.016 | 0.82 ± 0.059 | 0.867 ± 0.058 | 0.872 ± 0.047 | 1.32 ± 0.093 | 1.44 ± 0.14 | 0.947 (active)
4 | COC(=O)C1C2C(=O)N(c3ccccc3)C(=O)C12c1ccc(Cl)cc1 (centres undefined) | 1.1 ± 0.094 | 1.11 ± 0.09 | 1.01 ± 0.037 | 1.01 ± 0.04 | 1.03 ± 0.055 | 1.08 ± 0.11 | 1 (active)
5 | O=C(NCCN1CCOCC1)c1ccc(Cl)nc1 | 0.917 ± 0.17 | 1.15 ± 0.13 | 0.995 ± 0.1 | 0.987 ± 0.026 | 1.12 ± 0.21 | 1.09 ± 0.13 | 0.972 (active)
6 | O=C1NC(=O)C(=CNc2cccc(O)c2)C(=O)N1 | 0.859 ± 0.075 | 0.914 ± 0.053 | 1.09 ± 0.13 | 0.977 ± 0.062 | 1.43 ± 0.1 | 1.6 ± 0.17 | 1.01 (active)
7 | Nc1ccncc1 | 1 ± 0.24 | 1.03 ± 0.078 | 0.879 ± 0.056 | 0.514 ± 0.022 | 0.929 ± 0.11 | 0.976 ± 0.25 | 0.858 (active)
8 | COc1ccc(CCNCc2ccc3ccccc3c2)cc1OC | 0.42 ± 0.095 | 0.762 ± 0.058 | 0.849 ± 0.08 | 0.893 ± 0.045 | 1.17 ± 0.12 | 1.24 ± 0.14 | 0.984 (active)
9 | Cc1cc(C(=O)N2C3CCC2c2cncnc2C3)n(C)n1 (centres undefined) | 0.979 ± 0.074 | 1.01 ± 0.085 | 0.917 ± 0.046 | 0.983 ± 0.085 | 1.19 ± 0.096 | 1.11 ± 0.22 | 1 (active)
10 | O=[N+]([O-])c1ccc(NCCc2ccccc2)c2ncccc12 | 0.971 ± 0.17 | 1.04 ± 0.086 | 1.6 ± 0.64 | 0.926 ± 0.032 | 1.25 ± 0.21 | 1.31 ± 0.2 | 0.997 (active)
11 | O=c1[nH]c2ccccc2n1CCCN1CCC(n2c(=O)[nH]c3cc(Cl)ccc32)CC1 | 0.114 ± 0.018 | 1.14 ± 0.082 | 0.973 ± 0.074 | 0.865 ± 0.026 | 1.31 ± 0.14 | 1.12 ± 0.092 | 0.981 (active)
12 | COc1ccccc1CC(=O)N1CCN(Cc2cnnn2-c2ccccc2F)CC1 | 0.894 ± 0.048 | 0.985 ± 0.084 | 1.15 ± 0.065 | 1.16 ± 0.093 | 1.14 ± 0.19 | 1.11 ± 0.46 | 1.01 (active)
13 | COCCN1C(=O)CN(C2CCN(CC(=O)N3CC(C)OC(C)C3)CC2)C1=O (centres undefined) | 0.903 ± 0.056 | 0.889 ± 0.11 | 0.997 ± 0.073 | 0.95 ± 0.13 | 0.979 ± 0.13 | 1.03 ± 0.29 | 0.977 (active)
14 | O=C(NCCN1CCN(c2ccccc2)CC1)c1ccc(F)cc1 | 1 ± 0.081 | 1.04 ± 0.051 | 1.03 ± 0.026 | 1.1 ± 0.18 | 0.94 ± 0.045 | 0.83 ± 0.084 | 1 (active)
15 | COc1ccc(CNCCc2c[nH]c3ccccc23)c(OC)c1C | 0.258 ± 0.021 | 0.924 ± 0.076 | 2.6 ± 0.15 | 1.4 ± 0.048 | 3.32 ± 0.42 | 2.88 ± 0.25 | 0.178 (inactive)
16 | COc1cc(C2c3cc4c(c(O)c3CC3COC(=O)C32)OCO4)cc(OC)c1OC (centres undefined) | 2.38 ± 0.14 | 1.31 ± 0.086 | 2.08 ± 0.14 | 0.0984 ± 0.0043 | 1.75 ± 0.2 | 1.92 ± 0.17 | 0.735 (active)
17 | CC(=O)Nc1ccc(C(=O)NCC#CCN(C)C)cc1 | 0.899 ± 0.04 | 0.879 ± 0.083 | 1.07 ± 0.058 | 1.04 ± 0.057 | 1.17 ± 0.29 | 1.3 ± 0.45 | 1 (active)
18 | CN1C2CCC1CC(OC(=O)[C@H](CO)c1ccccc1)C2 (some centres undefined) | 1.05 ± 0.096 | 0.961 ± 0.051 | 0.984 ± 0.031 | 0.955 ± 0.069 | 0.968 ± 0.088 | 0.858 ± 0.14 | 0.997 (active)
19 | NC(=O)Cn1c(Cc2ccccc2Cl)nc2ccccc21 | 0.97 ± 0.061 | 0.84 ± 0.074 | 0.912 ± 0.031 | 0.996 ± 0.06 | 1.06 ± 0.093 | 0.99 ± 0.13 | 0.997 (active)
20 | CC12CCC3C(CCC4CC(O)CCC43C)C1CCC2O (centres undefined) | 1.23 ± 0.29 | 0.968 ± 0.059 | 2.43 ± 1.5 | 0.891 ± 0.037 | 1.13 ± 0.18 | 1.21 ± 0.14 | 0.963 (active)
21 | CC(C)=CCOc1c2occc2cc2ccc(=O)oc12 | 1.13 ± 0.27 | 0.823 ± 0.064 | 0.957 ± 0.088 | 1.09 ± 0.047 | 1.47 ± 0.17 | 1.58 ± 0.21 | 0.95 (active)
22 | CN1CC(CNC(=O)OCc2ccccc2)CC2c3cccc4c3c(cn4C)CC21 (centres undefined) | 1.02 ± 0.065 | 0.966 ± 0.11 | 0.963 ± 0.08 | 0.986 ± 0.034 | 1.43 ± 0.14 | 1.2 ± 0.18 | 0.997 (active)
23 | O=C1NC(=O)C(=Cc2cc(Br)ccc2OCc2ccc(Cl)cc2Cl)C(=O)N1 | 0.887 ± 0.05 | 0.945 ± 0.071 | 0.794 ± 0.058 | 0.949 ± 0.033 | 0.751 ± 0.11 | 0.822 ± 0.16 | 0.991 (active)
24 | COc1ccc2c3c([nH]c2c1)C(C)=NCC3 | 0.359 ± 0.089 | 0.917 ± 0.046 | 0.852 ± 0.054 | 0.778 ± 0.038 | 0.771 ± 0.17 | 0.793 ± 0.15 | 1 (active)
25 | COc1ccccc1N1C(=O)C(=Cc2ccc(C)s2)C(=O)NC1=S | 1.07 ± 0.11 | 1.08 ± 0.093 | 0.973 ± 0.084 | 0.953 ± 0.049 | 1.8 ± 0.28 | 1.39 ± 0.14 | 0.992 (active)
26 | Cc1cccc2sc(NC(=O)c3cccn(Cc4ccc(Br)cc4)c3=O)nc12 | 1.06 ± 0.12 | 1.13 ± 0.096 | 1.02 ± 0.15 | 1.04 ± 0.052 | 1.32 ± 0.084 | 1.12 ± 0.085 | 1 (active)
27 | Cc1ccc(C)c2sc(N3CCN(C)CC3)nc12.Cl | 0.743 ± 0.18 | 1.02 ± 0.18 | 1.07 ± 0.071 | 0.92 ± 0.032 | 1.04 ± 0.14 | 1.19 ± 0.22 | 0.976 (active)
